Results published in PubChem BioAssay AID1159580 (chemical genetic matrix, 2015).
The campaign covered roughly 5,500 compounds. About 2,000 (36%) were called active. Roughly 18% stayed inconclusive and do not appear here. Rule as the data show it: active = normalized growth mostly below about 0.91 (no sharp cut-off); inconclusive = no clear call, values can overlap the other calls; inactive = mostly above about 0.92. The list shows a part of the results.

Test: chemical genetic growth profiling, strain panel (AID 1159580);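 also: tested at 20 µM; growth read once vehicle control cultures reached saturation at 30 °C; 1 = growth at the plate median or of vehicle wells; lower values mean less growth of the strain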
Details: growth OD

Measured: normalized growth

O=c1c(O)c(-c2ccc(O)c(O)c2)oc2cc(O)ccc12
inactive: S. cerevisiae deletion strains, locus YKL009W, strain mrt4, active compounds read low 1.03 | S. cerevisiae deletion strains, locus YKL068W, active compounds read low 0.99 | S. cerevisiae deletion strains, locus YKL085W, strain MDH1 (second series), active compounds read low 1 | S. cerevisiae deletion strains, locus YKL085W, strain MDH1, active compounds read low 1 | S. cerevisiae deletion strains, locus YKL160W, strain elf1, active compounds read low 0.982 | S. cerevisiae deletion strains, locus YKR026C, strain gcn3, active compounds read low 1 | S. cerevisiae deletion strains, locus YKR091W, strain srl3, active compounds read low 1 | S. cerevisiae deletion strains, locus YLL001W, strain dnm1, active compounds read low 0.994 | S. cerevisiae deletion strains, locus YLL026W, active compounds read low 0.995 | S. cerevisiae deletion strains, locus YLL041C, strain sdh2, active compounds read low 0.996 | S. cerevisiae deletion strains, locus YLR027C, strain aat2, active compounds read low 0.968 | S. cerevisiae deletion strains, locus YLR039C, strain RIC1, active compounds read low 0.848 | S. cerevisiae deletion strains, locus YLR058C, strain SHM2, active compounds read low 0.978 | S. cerevisiae deletion strains, locus YLR102C, strain apc9, active compounds read low 1.01 | S. cerevisiae deletion strains, locus YLR221C, strain rsa3, active compounds read low 0.95 | S. cerevisiae deletion strains, locus YLR258W, strain gsy2, active compounds read low 1 | S. cerevisiae deletion strains, locus YLR262C, strain YPT6 (second series), active compounds read low 0.981 | S. cerevisiae deletion strains, locus YLR262C, strain YPT6, active compounds read low 0.877 | S. cerevisiae deletion strains, locus YLR320W, strain mms22, active compounds read low 0.942 | S. cerevisiae deletion strains, locus YLR342W, strain FKS1, active compounds read low 0.978 | S. cerevisiae deletion strains, locus YLR357W, strain rsc2, active compounds read low 0.922 | S. cerevisiae deletion strains, locus YLR370C, strain arc18, active compounds read low 0.978 | S. cerevisiae deletion strains, locus YLR384C, strain iki3, active compounds read low 0.98 | S. cerevisiae deletion strains, locus YML016C, strain PPZ1, active compounds read low 0.974 | S. cerevisiae deletion strains, locus YML032C, strain rad52, active compounds read low 0.962 | S. cerevisiae deletion strains, locus YML120C, strain ndi1, active compounds read low 1.01 | S. cerevisiae deletion strains, locus YML124C, strain tub3, active compounds read low 1 | S. cerevisiae deletion strains, locus YMR058W, strain fet3, active compounds read low 0.944 | S. cerevisiae deletion strains, locus YMR078C, strain ctf18, active compounds read low 0.997 | S. cerevisiae deletion strains, locus YMR125W, strain sto1, active compounds read low 1.02 | S. cerevisiae deletion strains, locus YMR129W, active compounds read low 0.986 | S. cerevisiae deletion strains, locus YMR205C, strain PFK2, active compounds read low 0.994 | S. cerevisiae deletion strains, locus YMR231W, strain pep5, active compounds read low 0.987 | S. cerevisiae deletion strains, locus YMR263W, strain SAP30, active compounds read low 0.892 | S. cerevisiae deletion strains, locus YMR307W, strain GAS1, active compounds read low 0.675 | S. cerevisiae deletion strains, locus YNL067W, strain RPL9B, active compounds read low 0.901 | S. cerevisiae deletion strains, locus YNL071W, strain lat1, active compounds read low 0.945 | S. cerevisiae deletion strains, locus YNL128W, strain TEP1, active compounds read low 0.864 | S. cerevisiae deletion strains, locus YNL209W, strain ssb2, active compounds read low 0.949 | S. cerevisiae deletion strains, locus YNL248C, strain rpa49, active compounds read low 0.995 | S. cerevisiae deletion strains, locus YNL250W, strain rad50, active compounds read low 0.942 | S. cerevisiae deletion strains, locus YNL271C, strain bni1, active compounds read low 0.978 | S. cerevisiae deletion strains, locus YNL298W, strain CLA4, active compounds read low 0.965 | S. cerevisiae deletion strains, locus YNL322C, strain KRE1 (second series), active compounds read low 1 | S. cerevisiae deletion strains, locus YNR049C, strain mso1, active compounds read low 0.997 | S. cerevisiae deletion strains, locus YNR052C, strain pop2, active compounds read low 1 | S. cerevisiae deletion strains, locus YOL012C, strain htz1 0.318 | S. cerevisiae deletion strains, locus YOL147C, strain pex11, active compounds read low 1 | S. cerevisiae deletion strains, locus YOR001W, strain rrp6, active compounds read low 0.935 | S. cerevisiae deletion strains, locus YOR061W, strain CKA2, active compounds read low 0.955 | S. cerevisiae deletion strains, locus YOR069W, strain VPS5, active compounds read low 0.997 | S. cerevisiae deletion strains, locus YOR070C, strain gyp1, active compounds read low 0.968 | S. cerevisiae deletion strains, locus YOR080W, strain dia2, active compounds read low 0.984 | S. cerevisiae deletion strains, locus YOR083W, strain WHI5, active compounds read low 0.984 | S. cerevisiae deletion strains, locus YOR106W, strain vam3, active compounds read low 0.984 | S. cerevisiae deletion strains, locus YOR136W, strain idh2, active compounds read low 0.976 | S. cerevisiae deletion strains, locus YOR144C, strain elg1, active compounds read low 1.01 | S. cerevisiae deletion strains, locus YOR184W, strain ser1, active compounds read low 0.883 | S. cerevisiae deletion strains, locus YOR265W, strain rbl2, active compounds read low 1.02 | S. cerevisiae deletion strains, locus YOR270C, strain vph1, active compounds read low 1.02 | S. cerevisiae deletion strains, locus YOR290C, strain snf2, active compounds read low 0.997 | S. cerevisiae deletion strains, locus YOR316C, strain cot1, active compounds read low 1.01 | S. cerevisiae deletion strains, locus YPL051W, strain arl3, active compounds read low 0.962 | S. cerevisiae deletion strains, locus YPL055C, strain LGE1, active compounds read low 0.784 | S. cerevisiae deletion strains, locus YPL078C, strain atp4, active compounds read low 1.01 | S. cerevisiae deletion strains, locus YPL106C, strain sse1, active compounds read low 0.971 | S. cerevisiae deletion strains, locus YPL240C, strain hsp82, active compounds read low 0.998 | S. cerevisiae deletion strains, locus YPL241C, strain CIN2, active compounds read low 0.981 | S. cerevisiae deletion strains, locus YPR119W, strain clb2, active compounds read low 1.01 | S. cerevisiae deletion strains, locus YPR141C, strain kar3, active compounds read low 0.978 | S. cerevisiae deletion strains, locus YPR163C, strain tif3, active compounds read low 0.956 | S. cerevisiae deletion strains, locus YPR167C, strain met16, active compounds read low 1.01
active: S. cerevisiae deletion strains, locus YKL190W, strain CNB1, active compounds read low 0.881 | S. cerevisiae deletion strains, locus YKR001C, strain vps1, active compounds read low 0.857 | S. cerevisiae deletion strains, locus YLR113W, strain HOG1, active compounds read low 0.571 | S. cerevisiae deletion strains, locus YLR268W, strain sec22, active compounds read low 0.854 | S. cerevisiae deletion strains, locus YLR330W, strain CHS5, active compounds read low 0.908 | S. cerevisiae deletion strains, locus YLR342W, strain FKS1 (second series), active compounds read low 0.753 | S. cerevisiae deletion strains, locus YLR371W, strain rom2, active compounds read low 0.882 | S. cerevisiae deletion strains, locus YLR418C, strain cdc73, active compounds read low 0.565 | S. cerevisiae deletion strains, locus YMR223W, strain ubp8, active compounds read low 0.893 | S. cerevisiae deletion strains, locus YNL153C, strain GIM3, active compounds read low 0.806 | S. cerevisiae deletion strains, locus YNL183C, strain NPR1, active compounds read low 0.357 | S. cerevisiae deletion strains, locus YNL233W, strain BNI4, active compounds read low 0.795 | S. cerevisiae deletion strains, locus YNL307C, strain MCK1, active compounds read low 0.779 | S. cerevisiae deletion strains, locus YNL322C, strain KRE1, active compounds read low 0.918 | S. cerevisiae deletion strains, locus YOL006C, strain TOP1, active compounds read low 0.52 | S. cerevisiae deletion strains, locus YOR231W, strain MKK1, active compounds read low 0.54 | S. cerevisiae deletion strains, locus YPL256C, strain CLN2, active compounds read low 0.421 | S. cerevisiae deletion strains, strain wtn01, active compounds read low 0.86 | S. cerevisiae strains, strain wild type, active compounds read low 0.815
